Laboratory results: article doi:10.1101/2025.02.07.636106

Each substance was assayed against EEA1 (UniProt Q15075) (assay: cross-linking mass spectrometry). Conditions: DMTMM.
EEA1, sequence (Q15075 whole entry): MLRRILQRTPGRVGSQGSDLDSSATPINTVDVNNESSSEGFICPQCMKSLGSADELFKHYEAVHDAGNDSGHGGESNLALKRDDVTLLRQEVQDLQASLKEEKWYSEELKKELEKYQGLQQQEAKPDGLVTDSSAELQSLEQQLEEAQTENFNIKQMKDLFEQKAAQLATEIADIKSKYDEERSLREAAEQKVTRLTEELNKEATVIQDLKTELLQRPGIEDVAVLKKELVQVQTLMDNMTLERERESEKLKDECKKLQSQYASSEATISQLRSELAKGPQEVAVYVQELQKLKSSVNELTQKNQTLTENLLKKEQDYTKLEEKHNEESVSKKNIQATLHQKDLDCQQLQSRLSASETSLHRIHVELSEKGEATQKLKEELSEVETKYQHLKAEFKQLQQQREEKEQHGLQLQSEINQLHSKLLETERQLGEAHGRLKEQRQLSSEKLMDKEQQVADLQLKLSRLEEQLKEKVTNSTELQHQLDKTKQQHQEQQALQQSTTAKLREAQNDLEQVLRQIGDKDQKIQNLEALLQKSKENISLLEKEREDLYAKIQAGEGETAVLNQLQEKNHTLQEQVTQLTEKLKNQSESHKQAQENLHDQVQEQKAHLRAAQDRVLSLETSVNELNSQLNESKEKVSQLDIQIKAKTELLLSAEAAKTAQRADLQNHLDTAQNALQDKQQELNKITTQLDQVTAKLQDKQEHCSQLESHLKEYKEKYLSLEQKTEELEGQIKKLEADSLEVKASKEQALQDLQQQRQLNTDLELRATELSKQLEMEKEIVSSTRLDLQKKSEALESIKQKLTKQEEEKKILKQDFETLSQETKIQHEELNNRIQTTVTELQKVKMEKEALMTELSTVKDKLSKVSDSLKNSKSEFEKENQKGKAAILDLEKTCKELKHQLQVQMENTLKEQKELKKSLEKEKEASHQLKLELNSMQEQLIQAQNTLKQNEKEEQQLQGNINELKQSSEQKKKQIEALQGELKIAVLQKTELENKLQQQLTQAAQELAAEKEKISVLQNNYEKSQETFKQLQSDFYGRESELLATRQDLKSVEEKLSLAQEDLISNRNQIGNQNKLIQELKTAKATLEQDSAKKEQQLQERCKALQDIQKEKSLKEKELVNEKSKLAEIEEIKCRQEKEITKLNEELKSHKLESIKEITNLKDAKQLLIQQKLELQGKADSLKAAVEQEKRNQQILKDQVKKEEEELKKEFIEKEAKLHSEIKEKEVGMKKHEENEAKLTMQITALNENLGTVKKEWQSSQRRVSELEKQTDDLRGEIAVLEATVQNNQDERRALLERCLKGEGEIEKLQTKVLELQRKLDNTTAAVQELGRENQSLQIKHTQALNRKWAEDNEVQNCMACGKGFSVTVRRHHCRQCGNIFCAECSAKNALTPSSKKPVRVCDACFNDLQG

RAB9A, P51151, sequence (P51151 whole entry): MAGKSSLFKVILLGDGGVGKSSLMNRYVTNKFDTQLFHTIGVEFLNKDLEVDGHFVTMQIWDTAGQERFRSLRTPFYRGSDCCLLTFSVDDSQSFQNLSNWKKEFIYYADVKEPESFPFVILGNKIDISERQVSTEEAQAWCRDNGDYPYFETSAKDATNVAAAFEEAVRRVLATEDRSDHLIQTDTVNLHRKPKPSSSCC
ACADL, P28330, sequence (P28330 whole entry): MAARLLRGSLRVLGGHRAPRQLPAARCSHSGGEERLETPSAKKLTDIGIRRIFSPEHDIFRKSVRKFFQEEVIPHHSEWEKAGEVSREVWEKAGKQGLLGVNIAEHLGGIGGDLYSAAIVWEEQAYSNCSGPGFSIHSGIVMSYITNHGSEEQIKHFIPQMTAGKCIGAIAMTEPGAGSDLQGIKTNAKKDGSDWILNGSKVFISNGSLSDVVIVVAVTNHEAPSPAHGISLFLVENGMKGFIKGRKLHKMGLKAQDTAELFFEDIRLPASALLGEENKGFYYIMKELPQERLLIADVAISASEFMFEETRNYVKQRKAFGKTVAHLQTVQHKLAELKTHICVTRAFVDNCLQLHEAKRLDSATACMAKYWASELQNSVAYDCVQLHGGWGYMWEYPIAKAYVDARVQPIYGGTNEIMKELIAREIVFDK
TPM4, P67936, sequence (P67936 whole entry): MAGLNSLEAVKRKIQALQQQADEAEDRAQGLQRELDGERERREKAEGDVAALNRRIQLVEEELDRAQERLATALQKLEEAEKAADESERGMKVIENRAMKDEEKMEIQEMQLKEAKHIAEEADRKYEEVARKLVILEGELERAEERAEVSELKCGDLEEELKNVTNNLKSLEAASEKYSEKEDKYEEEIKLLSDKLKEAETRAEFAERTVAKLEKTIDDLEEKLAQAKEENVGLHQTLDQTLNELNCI
ROCK2, O75116, sequence (O75116 whole entry): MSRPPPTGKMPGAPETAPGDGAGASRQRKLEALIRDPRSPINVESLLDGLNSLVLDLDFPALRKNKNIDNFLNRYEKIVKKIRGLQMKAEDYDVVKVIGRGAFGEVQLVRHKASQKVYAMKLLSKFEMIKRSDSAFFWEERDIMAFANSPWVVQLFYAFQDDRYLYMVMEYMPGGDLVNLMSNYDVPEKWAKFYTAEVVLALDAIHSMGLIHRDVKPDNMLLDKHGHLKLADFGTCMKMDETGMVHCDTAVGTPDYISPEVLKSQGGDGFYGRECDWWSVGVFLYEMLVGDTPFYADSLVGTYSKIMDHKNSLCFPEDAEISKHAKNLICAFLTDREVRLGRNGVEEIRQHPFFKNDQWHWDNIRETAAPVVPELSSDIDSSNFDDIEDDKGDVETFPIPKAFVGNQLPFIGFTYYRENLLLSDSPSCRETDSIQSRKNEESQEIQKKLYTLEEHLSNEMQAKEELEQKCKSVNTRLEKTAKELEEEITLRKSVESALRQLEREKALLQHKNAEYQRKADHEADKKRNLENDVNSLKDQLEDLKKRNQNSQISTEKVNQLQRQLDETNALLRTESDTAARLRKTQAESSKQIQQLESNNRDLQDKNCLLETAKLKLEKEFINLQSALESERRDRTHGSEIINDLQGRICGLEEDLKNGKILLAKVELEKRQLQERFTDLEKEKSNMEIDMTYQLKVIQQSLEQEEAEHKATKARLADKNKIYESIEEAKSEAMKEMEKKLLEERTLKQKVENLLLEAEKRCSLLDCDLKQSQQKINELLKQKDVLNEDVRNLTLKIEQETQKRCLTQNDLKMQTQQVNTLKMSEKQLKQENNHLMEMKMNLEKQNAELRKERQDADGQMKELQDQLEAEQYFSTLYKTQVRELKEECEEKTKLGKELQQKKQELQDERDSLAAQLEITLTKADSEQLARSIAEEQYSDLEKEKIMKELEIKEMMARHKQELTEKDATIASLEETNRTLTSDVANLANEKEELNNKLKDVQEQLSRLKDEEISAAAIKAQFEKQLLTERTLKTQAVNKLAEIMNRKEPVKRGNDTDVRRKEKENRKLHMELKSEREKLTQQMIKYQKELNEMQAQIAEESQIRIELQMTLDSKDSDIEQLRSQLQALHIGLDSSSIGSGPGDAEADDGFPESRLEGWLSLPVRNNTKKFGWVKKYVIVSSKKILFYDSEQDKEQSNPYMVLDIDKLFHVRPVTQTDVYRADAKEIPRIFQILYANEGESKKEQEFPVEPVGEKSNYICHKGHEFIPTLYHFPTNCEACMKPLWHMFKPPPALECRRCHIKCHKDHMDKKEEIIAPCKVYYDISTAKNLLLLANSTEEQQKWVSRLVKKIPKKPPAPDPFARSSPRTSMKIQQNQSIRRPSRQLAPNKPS

| Substance | cross-linked residues |
| --- | --- |
| ZNF638, Q14966 | K951 - E91 |
| DMD, P11532 | E2453 - K227 |
| ACADL, P28330 | K92 - D1321 |
| NEB, P20929 | K8264 - E1248 |

Same assay, conditions: DSSO

| Substance | cross-linked residues |
| --- | --- |
| ROCK2, O75116 | K780 - K303 |
| RAB9A, P51151 | K4 - K1340 |
| DST, Q03001 | K3770 - K995 |
| TPM4, P67936 | K215 - K370 |
